For experiment [1], the target named is Peroxisome proliferator-activated receptor gamma (Homo sapiens) (UniProt P37231). The experiment can be described thus: OT_PPARg_PPARgSRC1_0480: Odyssey Thera (OT) 8-hour Protein-Complementation Assay for Peroxisome Proliferator-activated Receptor Gamma / SRC-1 Co-activator (AID 2283387; active means hit-call score of the fitted dose curve at least 0.9, where 1 is the maximum). The method in brief: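 Read-out: 488 nm N/C fluorescence ratio from complemented Venus YFP fragments, ≥350 cells per image, gain-of-signal fitted against DMSO baseline. Fusions of PPARg/SRC-1 with IFP1/IFP2 expressed transiently in HEK293T; compounds applied 8 h.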
Chain of Peroxisome proliferator-activated receptor gamma (Homo sapiens) (P37231 whole entry, looked up, the tested form may be a part): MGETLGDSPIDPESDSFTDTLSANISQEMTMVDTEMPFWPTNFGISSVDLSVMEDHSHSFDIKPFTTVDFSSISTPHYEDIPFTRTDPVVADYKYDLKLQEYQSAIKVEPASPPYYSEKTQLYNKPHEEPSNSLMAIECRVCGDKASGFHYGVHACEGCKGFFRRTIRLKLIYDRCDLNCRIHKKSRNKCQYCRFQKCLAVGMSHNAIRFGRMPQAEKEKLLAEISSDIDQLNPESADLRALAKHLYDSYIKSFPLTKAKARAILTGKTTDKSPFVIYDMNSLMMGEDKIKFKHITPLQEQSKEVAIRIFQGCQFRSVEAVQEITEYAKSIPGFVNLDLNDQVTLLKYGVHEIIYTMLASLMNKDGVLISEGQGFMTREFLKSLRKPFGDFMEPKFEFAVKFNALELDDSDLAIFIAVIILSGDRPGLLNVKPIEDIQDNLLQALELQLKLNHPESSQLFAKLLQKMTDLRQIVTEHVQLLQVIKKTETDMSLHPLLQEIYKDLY

The target is the same in experiment [2]. Put plainly: OT_PPARg_PPARgSRC1_1440: Odyssey Thera (OT) 24-hour Protein-Complementation Assay for Peroxisome Proliferator-activated Receptor Gamma/ SRC-1 Co-activator (AID 2283388; active means hit-call score of the fitted dose curve at least 0.9, where 1 is the maximum). The method in brief:
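HEK293T transiently transfected with PPARg/SRC-1 split-Venus YFP fusions 48 h before dosing, then treated 24 h at 37C. Fixed cells imaged; nuclear/cytoplasmic 488 nm fluorescence ratio, gain of signal versus DMSO.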

The nature of experiment [3]: CEETOX_H295R_11DCORT: CeeTox H295R High-throughput Steroidogenesis Assay for 11-Deoxycortisol (11DCORT) (AID 2283432).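 On AC50: 11-deoxycortisol secreted into the medium measured by LC-MS/MS.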 The following applies: actives raise or lower the signal. The method in brief:
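H295R cells; 10 uM forskolin prestim 48 h; compound in 0.1% DMSO 48 h; media extracted with MTBE; 11-deoxycortisol by LC-MS/MS, 7-point standard curve; gain/loss vs DMSO baseline; viability by MTT in same wells.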

Experiment [4] is described as follows: CEETOX_H295R_OHPREG: CeeTox H295R High-throughput Steroidogenesis Assay for OH-Pregnenolone (OHPREG) (AID 2283434). The following applies: actives raise or lower the signal. The method, boiled down:
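Secreted 17alpha-hydroxypregnenolone measured by HPLC-MS/MS after liquid-liquid extraction. Human adrenal H295R cells received 48 h forskolin (10 uM) stimulation before 48 h chemical exposure at 0.1% final DMSO; MTT viability in same wells; bidirectional fit against DMSO.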

A short description of experiment [5]: CEETOX_H295R_CORTISOL: CeeTox H295R High-throughput Steroidogenesis Assay for Cortisol (AID 2283438). As to conditions: actives raise or lower the signal. The method, boiled down: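 Cortisol measured by HPLC-MS/MS after MTBE extraction of medium from H295R cells exposed 48 h to chemical (0.1% DMSO), following 48 h prestimulation with 10 uM forskolin. Viability assessed by MTT in the same wells.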

The nature of experiment [6]: CEETOX_H295R_DOC: CeeTox H295R High-throughput Steroidogenesis Assay for DOC (AID 2283439). As to conditions: actives raise or lower the signal. The method in brief: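 11-Deoxycorticosterone quantified in medium by MTBE extraction and HPLC-MS/MS after 48 h chemical exposure (0.1% DMSO) of forskolin-primed (10 uM, 48 h) H295R cells. Same-well MTT viability; data fitted bidirectionally against DMSO.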

Experiment [7] is described as follows: CEETOX_H295R_ESTRADIOL: CeeTox H295R High-throughput Steroidogenesis Assay for Estradiol (AID 2283440).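 Further: estradiol secreted into medium quantified by LC-MS/MS after dansyl derivatisation.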 The following applies: actives raise or lower the signal. The method in brief: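 H295R cells pre-stimulated 48 h with 10 uM forskolin, then exposed 48 h to chemical in 0.1% DMSO. Medium estradiol quantified by MTBE extraction, dansyl derivatisation and HPLC-MS/MS; bidirectional fit versus DMSO; MTT viability required >/=70%.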

Experiment [8] is described as follows: CEETOX_H295R_ESTRONE: CeeTox H295R High-throughput Steroidogenesis Assay for Estrone (AID 2283441).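 On AC50: human adrenal H295R cells prestimulated with forskolin for two days.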 As to conditions: actives raise or lower the signal. The method in brief:
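Estrone secreted into medium quantified by LC-MS/MS after dansyl chloride derivatization, following 48 h chemical exposure (0.1% DMSO final) of forskolin-prestimulated (10 uM, 48 h) H295R cells; gain or loss fitted against DMSO; MTT viability in same wells.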

Experiment [9] is described as follows: CEETOX_H295R_PROG: CeeTox H295R High-throughput Steroidogenesis Assay for Progesterone (PROG) (AID 2283442).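 On AC50: human H295R adrenal cells primed with 10 µM forskolin before dosing.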 As to conditions: actives raise or lower the signal. The method, boiled down:
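H295R adrenal cells prestimulated 48 h with 10 uM forskolin, then exposed 48 h to test chemical in 0.1% DMSO. Progesterone in medium quantified by HPLC-MS/MS after MTBE extraction; viability checked by MTT in same wells.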

The nature of experiment [10]: CEETOX_H295R_ANDR: CeeTox H295R High-throughput Steroidogenesis Assay for Androstenedione (ANDR) (AID 2283436). The following applies: actives raise or lower the signal. The method, boiled down:
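Medium from 48 h chemical-treated H295R adrenal cells was extracted with MTBE and androstenedione measured by LC-MS/MS. Activity was fit in both directions relative to DMSO. Cytotoxic concentrations were re-tested after dilution until MTT viability reached ≥70%.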

Inconclusive results are not listed. Active and inactive are the calls of the source. How the source made its calls, unless noted: active means hit-call score of the fitted dose curve at least 0.9, where 1 is the maximum; inactive means score below 0.9.

On to `Oc1ccc(-c2ccccc2)c(Cl)c1`, for which the call in [1] and in experiment [2] was inactive.
With `CN(C)Cc1cc(CN(C)C)c(O)c(CN(C)C)c1`, the compound was called inactive in experiment [1] and in [2].
With `CCC1COC(=O)O1` (stereo unspecified), the compound was called inactive in experiment [1] and in [2].
For `O=C(O)c1cc(O)c2ccccc2c1O`, the AC50 in [1] was 73.7 µM (active); in experiment [2], 73.2 µM (active); in experiment [6] it was 0.445 µM (active); in [9] it was 0.5 µM (active). The compound was called inactive in [3], in [4], in experiment [5], in experiment [7] and in [8].
In the case of `O=C(OCc1ccccc1)c1ccc(O)cc1`, the call in experiment [1] and in experiment [2] was inactive. The AC50 in experiment [3] was 36.8 µM (active); in [4], 30.5 µM (active); in experiment [5], 36.9 µM (active); in experiment [6], 42.7 µM (active); in experiment [7], 50 µM (active); in experiment [8] it was 37.5 µM (active). Also, the AC50 in experiment [9] was 24.6 µM (active).
For `CCOC(=O)C1=NN(c2ccc(Cl)cc2Cl)C(C)(C(=O)OCC)C1` (stereo unspecified), the result in experiment [3], in [4], in experiment [10], in experiment [5], in experiment [6] and in [7] was inactive. Further, the call in [8] and in experiment [9] was inactive.
Take `CCCCCCCOC(=O)c1ccc(O)cc1`: the outcome in experiment [1] and in [2] was inactive.
For the compound `CCN1CN(CC)CN(CC)C1`, the outcome in experiment [1], in experiment [2], in experiment [3], in [4], in [5] and in experiment [6] was inactive. The compound was called inactive in experiment [7], in experiment [8] and in experiment [9].
With `CCCCCCCCCCCC(=O)N(C)CC(=O)O`, the compound was called inactive in [1] and in [2].
As to `CCC(C)(O)CCCC(C)C` (stereo unspecified), in experiment [2], the call was inactive.
As for `C1CNCCN1`, the call in experiment [1] and in [2] was inactive.
Turning to `CC(C)(c1ccccc1)c1ccc(Nc2ccc(C(C)(C)c3ccccc3)cc2)cc1`, the result in [1] and in [2] was inactive. In addition, the AC50 in [3] was 2.72 µM (active); in experiment [4] it was 1.54 µM (active); in experiment [5] it was 9.95 µM (active); in [6] it was 0.82 µM (active); in [9] it was 1.84 µM (active).
For the compound `Oc1ccccc1Cc1ccccc1O`, the compound was classed as inactive in [1] and in experiment [2].
Consider `CC(C)(C)NC(=O)[C@H]1CC[C@H]2[C@@H]3CC[C@H]4NC(=O)C=C[C@]4(C)[C@H]3CC[C@]12C`, for which the result in [1] and in experiment [2] was inactive. The AC50 is 34.4 µM (active) in experiment [3], 36.3 µM (active) in experiment [5], 13.5 µM (active) in experiment [6] and 1.57 µM (active) in experiment [9].
As for `C=C[C@@]1(C)CC(=O)[C@]2(O)[C@@]3(C)[C@@H](O)CCC(C)(C)[C@@H]3[C@H](O)[C@H](OC(C)=O)[C@@]2(C)O1`, the result in [1], in experiment [2] and in experiment [9] was inactive. Moreover, the AC50 is 0.51 µM (active) in experiment [3]; 0.817 µM (active) in experiment [4]; 0.726 µM (active) in experiment [5]; 0.418 µM (active) in [6]; 0.774 µM (active) in experiment [7]; 0.719 µM (active) in experiment [8].
Take `COc1ccc(C(=O)c2ccccc2)c(O)c1`: the outcome in experiment [1], in experiment [2], in [3], in experiment [4], in experiment [5] and in [6] was inactive. Further, the compound was classed as inactive in experiment [7], in [8] and in experiment [9]. The concentration at half-maximal activity (AC50) in [10] was 25 µM (active).
Turning to `CCCCCCCCCCCCc1ccc(O)cc1`, the compound was called inactive in [2].
As for `CC(C)=CCCC(C)=CC#N`, the compound was called inactive in experiment [1] and in [2].
As for `Cc1ccc([N+](=O)[O-])cc1N`, the compound was called inactive in [1], in experiment [2] and in [4]. For the same compound, the AC50 in experiment [9] is 30.2 µM (active).
`O=C(O)c1ccc2c(c1)C(=O)OC2=O`: the call in experiment [1] and in experiment [2] was inactive.

Values taken from PubChem BioAssay (EPA / NIEHS).
